# Screening data deposited in PubChem BioAssay by The Scripps Research Institute Molecular Screening Center.
# Rows were chosen to be rich in hits. Some 2.9% of all compounds tested hit in one or more screens of this group.
# proKLK7 act – activates the human kallikrein-7 zymogen | AID 652039 | 370,000 compounds, 0.9% hits | P49862 | purified proKLK7, EDANS-DABCYL substrate fluorescence; 100% is mature enzyme control, 0% vehicle | activation, % at 7 µM;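 active = activation above the mean of all tested compounds plus 3 SD, computed per campaign excluding outliers beyond control limits, cut at about 13% in these data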
# PLCb3 inh – blocks human PLC-beta3 enzyme activity; inhibition, % at 12.2 µM; Purified PLC-beta3, fluorogenic substrate, fluorescence; 370,000 compounds, 0.18% hits; in the data active = inhibition above about 11%;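 note: 0% = median of compound wells on plate and 100% = full blocker control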
# ADAM10 inh – inhibits human ADAM10; O14672; recombinant ADAM10, EDANS/DABCYL FRET peptide cleavage, 3 h; inhibition, % at 7 µM; 370,000 compounds, 0.62% hits; AID 720582;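 active = inhibition above a per-campaign cutoff equal to the mean of compounds falling between control-based bounds plus 3 SD, cut at about 20% in these data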;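 note: 0% = DMSO wells while the 100% control is not disclosed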
# ADAM17 inh – inhibitors of human ADAM17; recombinant ADAM17, EDANS/DABCYL FRET peptide cleavage; inhibition, % at 6.95 µM; 370,000 compounds, 0.83% hits; AID 720648;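 active = inhibition above the mean of compounds lying between control limits plus 3 SD, set per campaign, cut at about 8.5% in these data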;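 note: 0% = DMSO-only wells as the low control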
# PLC-gamma1 inh – blocks human PLC-gamma1 enzyme activity; P19174; purified PLC-gamma1, fluorogenic substrate, fluorescence; inhibition, % at 12.2 µM; 370,000 compounds, 0.84% hits; AID 720700; in the data active = inhibition above about 9.5%
# proKLK7 act conf – proKLK7 activation, confirmation. shares compounds with proKLK7 act. purified proKLK7, EDANS-DABCYL substrate fluorescence; scaled: vehicle 0, mature enzyme 100. activation, % at 7 µM. 3,200 compounds, 68% hits;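 active = activation, as change over the incubation, above the mean of all tested compounds plus 3 SD, cut at about 13% in these data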
# EDANS interfere – counter-screen for kallikrein-7 activators: EDANS-DABCYL optical interference; 3,200 compounds, 80% hits; shares compounds with proKLK7 act; AID 686952; activation, % at 7 µM; EDANS-DABCYL substrate fluorescence interference, no enzyme, 4 h; solvent 0%, active enzyme control 100%;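 active = activation above the all-compound mean plus 3 SD, ignoring values outside control-based bounds, cut at about 4.8% in these data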;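 note: value is the 4 h activation minus the activation read at time zero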
# K7 EDANS ctr – optically interferes with EDANS-DABCYL fluorescence, kallikrein-7 activator counter-screen; shares compounds with proKLK7 act; EDANS-DABCYL peptide fluorescence interference, no enzyme; EC50, µM; 250 compounds, 20% hits;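 active = compounds that raise the fluorescence signal in this interference counterscreen, with EC50 at or below 10 µM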;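 note: intact quenched peptide substrate alone read at 355 nm excitation and 520 nm emission; signal is fluorescence gain from T0 to T4 after four hours at room temperature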
# * hit, by the source's call; i = inactive; · = no result shown.
SMILES,proKLK7 act,PLCb3 inh,ADAM10 inh,ADAM17 inh,PLC-gamma1 inh,proKLK7 act conf,EDANS interfere,others
COCCN(CCOC)S(=O)(=O)c1ccc(C(=O)Nc2sc3c(c2C(N)=O)CCCCC3)cc1,19*,-10,-5,-2,-6,4,21*,
CCOC(=O)COc1ccc2c(c1)C(=O)CC1(CCN(C(C)=O)CC1)O2,22*,i,i,i,i,26*,43*,
Cc1cc2nc(-c3ccc[nH]c3=O)n(Cc3cccc(F)c3)c2cc1C,1,i,i,-458,i,·,·,
Fc1ccc(CNc2nc(-c3ccccc3)nc3ccccc23)cc1,-1,-13,10,5,-12,·,·,
COc1ccc(OC)c(/C=C/C(=O)OCC(=O)NCc2ccccc2)c1,15*,i,-143,-47,-406,4,8.3*,
Cc1nc(/C=C\C(=O)O)c2cc(C)oc2n1,13*,-351,i,i,-290,20*,22*,
Cc1ccc2nc(-c3ccccc3N)[nH]c2c1,68*,i,i,i,i,4,3,
NC(=O)c1ccccc1N=Cc1ccccn1,3,-189,i,-125,-137,·,·,
Cn1c(C(=O)NCc2ccccn2)cc2c(=O)n3ccccc3nc21,53*,i,i,i,i,66*,67*,
COc1ccc(-n2nc3ccc(N)cc3n2)cc1,99*,i,i,-228,i,77*,82*,
CCOC(=O)C(C(=O)NCc1ccc(F)cc1)c1ncc(C(F)(F)F)cc1Cl (stereo not drawn),0,0,-3,-1,-1,·,·,
CCCNC(=O)c1cc2cc([N+](=O)[O-])ccc2s1,0,-2,1,-1,1,·,·,
Cc1ccccc1/C=c1\s/c(=C\C(=O)C(C)(C)C)[nH]c1=O,-1,-3,15,8,-10,·,·,
Cc1c(C)c2c(OCC(=O)N3CCC[C@H]3C(=O)O)cc3c(c2oc1=O)CCC(C)(C)O3,71*,i,i,i,i,71*,70*,
COc1ccc(S(=O)(=O)N(C)CC(=O)Nc2cccc(C(C)=O)c2)cc1,0,0,-4,-2,1,·,·,
C[C@@H]1COc2cc(N3CCCCC3)ccc2S(=O)(=O)N1,0,1,-9,-2,-3,·,·,
Cn1c(=O)c2cc(NC(=O)NCCc3ccccc3)ccc2n1Cc1ccc(F)cc1,16*,i,i,i,-477,1,0,
CC(C)C[C@@H]1COc2cc(NC3CC3)ccc2S(=O)(=O)N1,-1,1,-5,-3,3,·,·,
COc1ccc(C2c3c(-c4ccccc4O)n[nH]c3C(=O)N2Cc2ccco2)cc1 (stereo not drawn),0,-6,16,8,1,·,·,
Brc1ccc(-c2cn3cccnc3n2)cc1,24*,-461,i,-466,-349,23*,27*,
COc1ccc(Cn2c(NC(=O)c3ccccc3)nc(Cc3ccccc3)c2-c2ccccc2)c(OC)c1,-12,-23,-5,3,-14,·,·,
O=C(COC(=O)c1ccc(O)cc1)Nc1cc(C(F)(F)F)ccc1N1CCOCC1,0,0,-7,-4,-3,·,·,
CN(C)/C=C1\C=C2C(=O)c3ccccc3N2C1=O,14*,-60,-32,-14,-37,72*,66*,
Cc1c(C)c2c(OCC(=O)O)cc3c(c2oc1=O)CCC(C)(C)O3,33*,i,i,i,i,61*,73*,
CC(C)c1ccc(S(=O)(=O)/N=C2\C=C(NS(=O)(=O)c3ccccc3)C(=O)c3ccccc32)cc1,0,-11,5,3,1,·,·,
